A selection: hits, their analogues and other compounds. The true share with any hit is near 19%.
HT1080NT lethal: qHTS for induction of synthetic lethality in tumor cells producing 2HG: qHTS for the HT-1080-NT fibrosarcoma cell line. 360,000 tested, 1.6% active. Potency, µM (highest dose often 46.1 µM), for the others: top-dose activity, negative = less viability, usual class: cytotoxic. AID 686970, 2013. HT-1080-NT fibrosarcoma viability, CellTiter-Glo ATP luminescence, 48 h;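 note: NT is the 2HG producing partner of a matched IDH1 knockdown line; potency is the fitted concentration of half-maximal effect; 0% = DMSO-treated cells and -100% = media-only wells without cells; nearly all actives have a fitted effect of over 55% in size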
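A 48-hour cytotoxicity screen used HT-1080-NT cells plated 2 hours before compound delivery. ATP-based CellTiter-Glo luminescence measured viability, normalized to DMSO and no-cell controls.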
HT1080 IDH1KD tx: qHTS for induction of synthetic lethality in tumor cells producing 2HG: qHTS for the HT-1080-IDH1KD cell line; HT-1080 IDH1 knockdown viability, ATP luminescence, 48 h; Potency, µM (titrated, usually from 46.1 µM), without a hit: at the top dose activity, negative = toxicity, actives largely listed as cytotoxic; 360,000 tested, 2% active; AID 686971, 2013;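 note: potency is the fitted concentration of half-maximal effect; 0% = DMSO wells and -100% = cell-free medium wells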
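Assay cells: HT-1080 with IDH1 knockdown, 750 per well, RPMI/5% FBS. Exposure: 48 h at 37 °C following 2 h pre-incubation. Read: CellTiter-Glo luminescence; fitted concentration-response, curve class assigned.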
DT40 TDP1 CPT: qHTS for Inhibitors of human tyrosyl-DNA phosphodiesterase 1 (TDP1): qHTS in cells in presence of CPT; chicken DT40 Tdp1-/-;hTDP1 cells + 20 nM CPT, ATP luminescence, 48 h; Potency, µM (series often up to 46.2 µM), without a hit: at the highest dose activity change, negative = growth inhibition, hits mostly inhibitors; 420,000 tested, 12% active; note: potency is the fitted concentration of half-maximal effect; nearly all actives have a fitted effect of over 55% in size
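Chicken DT40 Tdp1-/- cells complemented with human TDP1, 400 cells/well, exposed to compounds plus 20 nM camptothecin for at least 48 h at 37 C; viability read as ATP content by CellTiter-Glo luminescence.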
IL-1B inflam inh: qHTS for Inhibitors of Inflammasome Signaling: IL-1-beta AlphaLISA Primary Screen | AID 743279, 2014 | 360,000 tested, 4.7% active | THP-1 LPS/ATP IL-1B secretion, AlphaLISA, 16 h; hits give low values | activity change, % at 57.5 µM; in the data active = activity change below about -50%; inconclusive = mostly about -30% to -49%
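THP-1 cells pretreated 1 hr with compounds (up to 57.5 uM final), then stimulated with LPS (250 ng/mL final) plus ATP (1.25 mM final); secreted IL-1B measured by AlphaLISA after 16 hr, decreased signal indicating inhibition.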
DT40 TDP1 no CPT: qHTS for Inhibitors of human tyrosyl-DNA phosphodiesterase 1 (TDP1): qHTS in cells in absence of CPT | DT40 Tdp1-/- hTDP1 cells, no CPT, ATP luminescence, 48 h | Potency, µM (highest dose often 46.2 µM), inactives show top-dose activity change, negative = growth inhibition, usual class: inhibitors | 420,000 tested, 15% active | AID 686978, 2013; note: potency is the fitted concentration of half-maximal effect; nearly all actives have a fitted effect of over 55% in size
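Growth of hTDP1-complemented DT40 Tdp1-knockout cells is measured by ATP luminescence after at least 48 hr compound exposure at 37 °C, with DMSO substituting for the 20 nM CPT used in the parallel screen.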
An asterisk follows results filed as active; ? = inconclusive; · = no result given; [ ] = dose if it differs, or a comment. Unless noted, calls come from the whole dose curve; as a rule, active = well fitted curve in the direction sought with a large enough effect; inconclusive = small, poorly fitted or top-dose-only effect, or another doubt; inactive = no such curve, though single readings can be large; an effect the other way counts as inactive or inconclusive. Unless noted, % is set by controls: 0 for no effect and ±100 for the full control effect.

SMILES | HT1080NT lethal | HT1080 IDH1KD tx | DT40 TDP1 CPT | IL-1B inflam inh | DT40 TDP1 no CPT
O=C(Nc1nnc(-c2ccccn2)o1)c1ccc(Br)cc1 | ? | -27% | ? | 21 | 18µM*
COC(=O)C1CCN(c2nc(CN(C)C3CCOC3)nc3cc(OC)c(OC)cc23)CC1 (centres undefined) | · | · | 11%[9.04 µM] | · | -26%
COC(=O)c1ccc(Cl)c(NS(=O)(=O)c2ccc3c(c2)OCCO3)c1 | ? | 4.6µM* | 5.2µM* | 3 | 4.1µM*
O=C(Cc1ccc(NC(=O)N2CCCCc3ccccc32)cc1)NCc1ccccc1 | · | · | 23µM* | · | 23µM*
Cc1oc(-c2cccc(Cl)c2)nc1CN1CCCC(C(=O)NCc2ccco2)C1 (centres undefined) | 0% | 1% | ? | -4 | ?
Cc1cc(C)c(Cn2c(=O)n(Cc3ccccc3)c(=O)c3c(C)c(C)sc32)c(C)c1 | · | · | -19% | · | -9%
O=S(=O)(/N=C(/c1ccccc1)N1CCCCCC1)c1ccccc1 | 2% | -5% | -10% | -9 | -10%
CCOC(=O)Cn1cnc2onc(-c3ccc(F)cc3)c2c1=O | · | · | -2% | · | 0%
Cc1cccc(Cn2cc3c(=O)n(CC(=O)Nc4c(C)cccc4C)nc-3c3cc(F)ccc32)c1 | · | · | -1% | · | -8%
CCOC(=O)c1sc(NC(=O)CCN2CCCCCC2)c(C(=O)OCC)c1C | ? | ? | ? | -99* | ?
Oc1ccc(N=Nc2nc(-c3ccccc3)c(-c3ccccc3)[nH]2)cc1 | -5% | -21% | ? | 0 | 23µM*
Cc1cccc2c3c([nH]c12)CCN(C)C3 | 9% | 7% | 24% | -13 | ?
CC(Sc1nnc2c(n1)[nH]c1ccccc12)C(=O)N(C)C1CCCCC1 (centres undefined) | -18% | -21% | 26µM* | -56* | 21µM*
CCCN1CCC(=O)N(CCSc2ccc(OC)cc2)CC1 | ? | 23µM* | 5.8µM* | 32 | 5.8µM*
C=CCSc1nnc2nc3c(nn12)c1cc(C)ccc1n3CC=C | -4% | 6% | 16µM* | -7 | ?
CCc1ccccc1Nc1nn2c(=O)c3ccc(C(=O)NCc4ccccc4Cl)cc3nc2s1 | · | · | ? | · | 9.2µM*
CSc1ccc(/C=C/C(=O)OCC(=O)NC2CCCCCC2)cc1 | 0% | 11% | -30% | 35 | ?
COc1ccc(C(CCN(Cc2ccc(OC)c(OC)c2)C(C)=O)c2ccccc2)cc1 (centres undefined) | -19% | -45% | 21µM* | ? | 21µM*
COc1ccc(/C=C/S(=O)(=O)NCc2ccccc2)cc1OC | -1% | -4% | -24% | 46 | ?
Cc1nc(Cl)cc(N/N=C/c2ccc(O)cc2O)n1 | -2% | ? | ? | -3 | 21µM*
Cc1ccc(C(=O)N/C(=C\c2cn(S(=O)(=O)N(C)C)c3ccccc23)C(=O)NCCCN2CCOCC2)cc1 | -30% | -22% | ? | -14 | ?
CCC(C)n1c(SCC(=O)NC2CCCC2)nc2ccccc2c1=O (centres undefined) | 2% | 7% | ? | -8 | ?
CCOC(=O)N1CCN(S(=O)(=O)N2CCCC(C(=O)NC(C)c3ccccc3)C2)CC1 (centres undefined) | 17% | -2% | -24% | 2 | -4%
Cc1ccc(C(=O)Nc2ccc(C(=O)N/N=C/c3ccc(C)o3)cc2)cc1 | -10% | -15% | ? | ? | ?
CSc1ncc2c(n1)-c1cc(C)ccc1SC2 | ? | ? | 2.6µM* | -12 | 5.2µM*
SMILES | HT1080NT lethal | HT1080 IDH1KD tx | DT40 TDP1 CPT | IL-1B inflam inh | DT40 TDP1 no CPT
Cc1ccccc1OCC(=O)Nc1cc(C)c(O)c(-c2nc3ccccc3o2)c1 | · | · | 10µM* | · | ?
CCc1ccc(C(=O)CCC2CCCCC2=O)cc1 (centres undefined) | -1% | -2% | ? | -4 | 16µM*
COc1cc(/C=C/C(=O)N2CCCN(C(=O)/C=C/c3cc(OC)c(OC)c(OC)c3)CC2)cc(OC)c1OC | 9% | -1% | 2% | -11 | ?
N#Cc1c2c(c(Cl)n3c1nc1ccccc13)CCCC2 | · | · | 0.71µM* | · | 0.89µM*
Cc1nn2c(NCc3ccccn3)cc(C(C)C)nc2c1-c1ccccc1 | -27% | ? | 16µM* | 0 | ?
CCN(CCCNC(=O)c1cc2cc3ccc(OC)cc3nc2s1)c1ccccc1 | · | · | 16µM* | · | 21µM*
COc1cc(-c2nccc3cc4c(cc23)OCO4)cc(OC)c1OC | ? | 4.6µM* | 5.8µM* | 21 | 4.6µM*
O=C(c1ccc(Cl)c(Cl)c1)N1CCC(=O)N([C@H](COCc2ccc(Cl)cc2)Cc2ccccc2)CC1 | ? | 26µM* | ? | -67* | 23µM*
Cc1cc(-n2c(C)cc(C(=O)COc3ccccc3[N+](=O)[O-])c2C)no1 | 2% | 0% | 16µM* | 0 | 23µM*
O=C1CCC[C@@H]2C[C@@]3(C[C@@H]4CCN1[C@H]24)Nc1cc([N+](=O)[O-])ccc1NC3=NC1CCCCC1 | -7% | -6% | 26µM* | -11 | 11µM*
Cc1ccc(NC(=O)CCN2C(=O)C3CCCCC3C2=O)cc1[N+](=O)[O-] (centres undefined) | -2% | -8% | 1% | -1 | -19%
CN(C(=O)c1ccc(NC(=O)Cc2ccc(NC(=O)C3CCCN(S(=O)(=O)c4cccc([N+](=O)[O-])c4)C3)cc2)cc1)C1CCCC1 (centres undefined) | 1% | 1% | -14% | 26 | -26%
CN(C)c1ccc(N=Nc2ccccc2C(=O)OCC(=O)N2CCCC2)cc1 | -3% | 0% | ? | -18 | -94%
CNc1cc(-c2cc(OC)ccc2OC)ncn1 | 26% | 14% | -19% | 1 | -7%
CN(Cc1ccccc1)Cc1cc(=O)oc2ccc3ccccc3c12 | 0% | -12% | ? | 31 | 18µM*
O=c1c(-c2ccc(F)cc2)nc2cnc(Nc3ccccc3)nc2n1C1CC1 | · | · | 2% | · | -4%
O=C(Nc1nc(-c2ccc3c(c2)OCO3)cs1)C1COc2ccccc2O1 (centres undefined) | 0% | -15% | -1% | -21 | ?
Cc1cccnc1NC(=O)c1ccc(Cl)c(S(=O)(=O)N2CCCCCC2)c1 | ? | ? | -14% | 0 | ?

Bioassay records: PubChem, National Center for Advancing Translational Sciences (NCATS)
